# From PubChem BioAssay (NCATS)
# Several values for one entry are separate records, joined by “and”; a condition that tells them apart may be missing. Equal values may be shown once. Records with an inconclusive call do not appear. Some compounds were tested as several samples or in several runs, with calls that do not always agree. Unmarked numbers belong to inactive results. Activity calls are given as the source filed them. The call rests on the fitted dose curve; in most records, active means well fitted inhibition curve with a large enough effect; inconclusive means small, poorly fitted or top-dose-only effect; inactive means flat fitted curve, though single readings scatter.
# Test system: HEK293
# Experiment: Cytotoxic Profiling of Annotated Libraries Using Quantitative High-Throughput Screening (AID 1296008); further: nearly all actives have a fitted effect of over 60% in size
# Details: Five cell lines viability, CellTiter-Glo ATP luminescence, 48-72 h; max response: stronger effect = lower value
# Excerpt: Cell-based phenotypic screening is a commonly used approach to discover biological pathways, novel drug targets, chemical probes and high-quality hit-to-lead molecules. Many hits identified from high-throughput screening campaign are ruled out through a series of follow-up potency, selectivity/specificity, and cytotoxicity assays. Prioritization of molecules with little or no cytotoxicity for a more in-depth downstream evaluation influence the future direction of projects, so cytotoxicity profiling of the screening libraries at early stage is essential for increasing the likelihood of candidate success. […] For the annotated library, we also examined the primary targets and mechanistic pathways regularly associated with cell death. To our knowledge, this is the first study to use high-throughput screening to profile large libraries for cytotoxicity assessment in both normal and cancer cell lines. In summary, the results generated here constitutes a valuable resource for the scientific community and provides insight on identifying cytotoxic compounds with particular mechanisms of action, and prioritizing compounds with suitable cytotoxicity profile for further evaluation.
# A pintool (Kalypsys) was used to transfer 23 nL of compound solution to the 1536-well assay plates. After 48 or 72 hr incubation at 37 degree Celsius, 5% CO2 and 95% humidity, 2.5 uL of CellTiter-Glo (Promega) was dispensed into each well using a dispenser (Aspect Automation, St. Paul, MN) with solenoid valves (Lee Valves, Westbrook CT). Plates were left at room temperature for 10 min before imaging the ATP-coupled luminescence using a ViewLux microplate imager (PerkinElmer, Waltham, MA).
# On the % scale 0 is the no-effect control and ±100 the full control effect; potency means the concentration at half of the fitted maximal effect.
Structure (SMILES),outcome,Potency,max response
O=C(O)C(Cl)Cl,inactive,–,–
CC1=C(O)C(=O)C=C2C1=CC=C1[C@@]2(C)CC[C@@]2(C)[C@@H]3C[C@](C)(C(=O)O)CC[C@]3(C)CC[C@]12C,–,1.48 µM (active),–
Cc1c(C(=O)Nc2cccc(C(F)(F)F)c2)cc(-c2ccccc2)n1CCCN1CCOCC1,–,14.8 µM (active) and 14.6 µM (active),–
CC(O)CN1CCN(CC(=O)[O-])CCN(CC(=O)[O-])CCN(CC(=O)[O-])CC1.[Gd+3] (stereo not given),–,–,-21.1%
CO/C=C(/C(=O)OC)c1ccccc1Oc1cc(Oc2ccccc2C#N)ncn1,–,8.63 µM (active),–
O=[N+]([O-])/N=C1\NCCN1Cc1ccc(Cl)nc1,inactive,–,–
C[C@]12Cc3cn[nH]c3C[C@@H]1CC[C@@H]1[C@H]2CC[C@@]2(C)[C@H]1CC[C@]2(C)O,–,–,-21.8%
CCN1C[C@]2(OC(=O)c3ccccc3NC(C)=O)CC[C@H](OC)[C@@]34[C@H]5CC6[C@@H](OC)C[C@](O)(C(C[C@@H]23)[C@@H]14)[C@@]5(O)[C@@H]6OC,–,–,-8.41%
CC1=C(C(=O)O)N2C(=O)[C@@H](N)[C@H]2SC1,inactive,–,–
O=c1[nH]c2ccc(Cl)cc2c(N[C@@H]2CN3CCC2CC3)c1-c1nc2ccccc2[nH]1,–,0.059 µM (active),-122%
CCCCCC[C@H]1C(=O)O[C@H](C)[C@H](NC(=O)c2cccc(NC=O)c2O)C(=O)O[C@@H](C)[C@@H]1OC(=O)CC(C)C,–,0.469 µM (active),–
C=CCC1=C(C)C(OC(=O)C2C(C=C(C)C)C2(C)C)CC1=O (stereo not given),–,19.3 µM (active),–
CCOC(=O)c1c(C(C#N)=CN)c2ccc(Cl)c(Cl)c2n1C,–,–,-12.5%
CN[C@@H](C)[C@H](O)c1ccccc1,inactive,–,–
CC(C)(C)c1cc(C=C(C#N)C#N)cc(Br)c1O,–,–,-8.76%
Nc1ccc(Cl)cc1,–,–,4.83%
Oc1ccc2c3c1O[C@H]1[C@@H](O)C=C[C@H]4[C@@H](C2)NCC[C@@]341,–,–,-17.4%
O=C(O)CNC(=O)c1c(O)c2ccccc2n(Cc2ccccc2)c1=O,inactive,–,1.22%
C#CC1(O)CCC2C3CCC4=CC(=O)CCC4(C)C3CCC21C (stereo not given),–,–,-10.4%

Structure (SMILES),outcome,Potency,max response
C[C@]12CCC(=O)C(O)=C1CC[C@@H]1[C@H]3CCC(=O)[C@@]3(C)CC[C@@H]12,–,–,-10.2%
CC(N[C@H]1C[C@H]1c1ccccc1)c1ccc2c(c1)OCCO2 (stereo not given in full),–,–,0.032% and -12.5%
COc1nn(CSP(=S)(OC)OC)c(=O)s1,–,21.7 µM (active),–
O=C1C=CC[C@@H]2[C@H]3CCCN4CCC[C@@H](CN12)[C@@H]34,inactive,–,–
CSCC[C@@H](NC(=O)[C@@H](Cc1ccccc1)NC(=O)CNC(=O)CNC(=O)[C@@H](N)Cc1ccc(O)cc1)C(=O)O,–,–,3.52%
c1cc2c(cc1[C@H]1OC[C@H]3[C@H]1CO[C@H]3c1ccc3c(c1)OCO3)OCO2,inactive,–,–
CC(C)N(CCNC(=O)CN1CCCC1=O)C(C)C,–,–,4.1% and 1.15%
C1CCC(NC2CCCCC2)CC1,–,–,2.36%
CC[N+]1(CCOC(=O)C(O)(c2ccccc2)c2ccccc2)CCCCC1,inactive,–,–
CC1=NN=C(c2ccc(N)cc2)c2cc3c(cc2C1)OCO3,–,–,3.46%
CC(=Cc1csc(C)n1)[C@@H]1C[C@H]2O[C@@H]2CCC[C@H](C)[C@@H](O)[C@@H](C)C(=O)C(C)(C)[C@@H](O)CC(=O)O1,–,–,-79%
COCCOCCO,–,–,-2.65%
CC1(N2CCC(n3c([C@@H]4CCCNC4)nc4ccccc43)CC2)CCCCCCC1,–,4.69 µM (active) and 7.31 µM (active),–
Cc1c(N)nc([C@H](CC(N)=O)NC[C@@H](N)C(N)=O)nc1C(=O)N[C@H](C(=O)N[C@@H](C)[C@H](O)[C@@H](C)C(=O)N[C@@H](C(=O)NCCc1nc(-c2nc(C(=O)NCCC[S+](C)C)cs2)cs1)[C@@H](C)O)C(O[C@H]1O[C@H](CO)[C@H](O)[C@@H](O)[C@@H]1O[C@H]1O[C@H](CO)[C@@H](O)[C@H](OC(N)=O)[C@H]1O)c1cnc[nH]1 (stereo not given in full),–,0.526 µM (active),–
C[C@@H]1CC[C@H]2[C@@H](C)C(=O)O[C@@H]3O[C@@]4(C)CC[C@H]1[C@]32OO4,–,1.66 µM (active),–
CCN1CCN(C(=O)Cc2ccc(Nc3ncc(F)c(Nc4ccc(C(=O)Nc5ccccc5Cl)cc4)n3)cc2)CC1,–,3.72 µM (active) and 2.59 µM (active),–
CCC(=O)OC1CCC2C3CCC4=CC(=O)CC[C@@]4(C)C3CC[C@]12C (stereo not given in full),inactive,–,–
CN(C)[C@@H]1C(=O)C(C(N)=O)=C(O)[C@@]2(O)C(=O)C3=C(O)c4c(O)cccc4[C@@](C)(O)[C@H]3[C@H](O)[C@@H]12,inactive,–,–
NC1CC1c1ccccc1 (stereo not given),inactive,–,–
